PABP FP inh: PABP-poly(A) binding inhibition; 290,000 compounds, 1% hits; inhibition, % at 35 µM; AID 2014; PABP-poly(A) RNA binding, fluorescence polarization; P11940;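 further: calls also rest on retests at 20 µM and on dose response follow-up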
CRFBP-R2 block: CRF-BP/CRF-R2 complex antagonism; 350,000 compounds, 0.59% hits; inhibition, % at 11.8 µM; AID 588475; HEK293 CRF-R2/CRF-BP, CRF-induced calcium fluorescence;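 active means inhibition of the ligand-induced calcium signal above about 50% at the single tested concentration, limit read from the data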
eIF4H FP inh: inhibitors of RNA binding by human eIF4H | eIF4H fluorescence polarization binding assay | AID 2012 | inhibition, % at 35 µM | Q15056 | 290,000 compounds, 0.94% hits;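 further: calls also rest on retests at 20 µM and on dose response follow-up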
PABP1 MLLE inh: inhibitors of microRNA-mediated deadenylation, human PABP1 MLLE binding. inhibition, % at 20 µM. GST-MLLE / FITC-PAM2 fluorescence polarization. P11940. AID 588489. 360,000 compounds, 0.36% hits; in the data active means inhibition above about 35%, passing the limit was not always enough;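 further: plate controls were DMSO wells with GST-MLLE for no effect and wells lacking GST-MLLE protein for full effect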
PHOSPHO1 block: blocks human PHOSPHO1 phosphatase activity; Q8TCT1; recombinant PHOSPHO1, absorbance phosphatase assay; inhibition, % at 13.3 µM; 290,000 compounds, 1.1% hits; in the data active means inhibition above about 60%
Target sequence (Q8TCT1 whole entry, looked up): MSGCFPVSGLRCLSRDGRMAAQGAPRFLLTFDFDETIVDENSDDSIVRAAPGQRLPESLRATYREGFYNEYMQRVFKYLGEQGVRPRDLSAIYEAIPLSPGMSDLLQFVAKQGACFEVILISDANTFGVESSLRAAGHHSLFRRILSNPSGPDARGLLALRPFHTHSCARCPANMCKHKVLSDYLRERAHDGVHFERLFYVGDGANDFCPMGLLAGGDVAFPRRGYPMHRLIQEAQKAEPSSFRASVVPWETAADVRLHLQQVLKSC
* hit, by the source's call; ? = inconclusive; / = no result shown; + = active, no number. An excerpt weighted towards active compounds, which were near 2.6% of everything screened. Unless noted, how the calls were made is not given here.

SMILES | PABP FP inh | CRFBP-R2 block | eIF4H FP inh | PABP1 MLLE inh | PHOSPHO1 block
Cc1ccc(N2C(=O)CSCC2=O)cc1 | 16 | 4 | -9 | 2 | -22
Cc1nc(S/C(=C/c2ccc(-c3cc(Cl)ccc3C)o2)C(=O)O)n[nH]1 | 11* | 18 | 60 | -12 | -6
CC1=CC2=NC(=O)CC(C)(C(=O)N(CC(=O)NC3CCCC3)c3ccccc3C)N2C=C1 (stereo not drawn) | -7 | -1 | -11 | 4 | 25
COCCNC(=O)/C(C#N)=C/c1cc(C(C)C)c(OC)cc1C | -4 | 20 | -2 | 2 | 61*
CC1(C2CCCC2)NC(=O)NC1=O (stereo not drawn) | / | 4 | / | 6 | /
CN(C)/N=C/c1ccc(/C=N/NC(N)=S)o1 | -3 | -6 | 12 | -23 | -118
COc1ccc(NC(=O)Nc2nnc([C@@H]3C[C@H](O)[C@@H](CO)O3)s2)cc1 | / | / | / | 7 | /
CN(C)Cc1cc(O)c(CN(C)C)cc1O | 44 | 8 | 80 | 79* | 7
CS(=O)(=O)Nc1ccc(C(=O)N2CCN(c3ccccc3)CC2)cc1 | 2 | 19 | 8 | -4 | 3
O=C(N/N=C/c1cn(Cc2cccc(F)c2)c2ccccc12)c1cc(O)cc(O)c1 | 89* | -7 | 100* | -9 | -44
COc1ccc(C)cc1S(=O)(=O)N(CC(=O)Nc1cc([N+](=O)[O-])ccc1C)c1ccc(C)c(C)c1 | 51* | 26 | + | -2 | -15
CSc1ccc(C2C(C#N)=C(N)Oc3c2ccc(=O)c2c(C)oc(C)c32)cc1 (stereo not drawn) | 71* | 2 | 52* | -87 | 14
Cc1nn(-c2cccc(Cl)c2)c2nc(C(F)(F)F)[nH]c(=O)c12 | -1 | 86* | 9 | 13 | 15
Cc1ccc(CN2C(=O)C(F)(F)Oc3ccccc32)cc1 | / | / | / | 1 | /
Cc1c(CC(=O)NCC(=O)NCC(=O)N[C@@H](Cc2ccccc2)C(=O)O)c(=O)oc2c(C)c(O)ccc12 | / | / | / | 7 | /
CC(=O)Nc1cccc(-c2ccnc3c2CC(C(=O)NCc2cccs2)O3)c1 (stereo not drawn) | / | / | / | 9 | /
Nc1nc(N=Nc2ccc(O)cc2)cc(=O)[nH]1 | / | -1 | / | 52* | /
CCN1CCC(O)(C(C(=O)OC)c2ccccc2)CC1 (stereo not drawn) | / | -6 | / | -14 | /
Cc1ccc(NC(=O)Cc2nnc(SCC(=O)c3ccc(Br)cc3)n2C)cc1Cl | -3 | / | 8 | / | 78*
Cn1c(SCc2nc3ccccc3[nH]2)nnc1-c1cccnc1 | -6 | 11 | -8 | -41 | 24
COc1ccc(C(=O)c2sc3nc(-c4ccccc4)ccc3c2N)cc1OC | 5 | -29 | 13 | -54 | 88*
Cc1cc2c(NS(=O)(=O)c3ccc(F)cc3)cccc2nn1 | 10 | 113* | 1 | -9 | 16
COc1ccc(-n2ccc(=O)c(C(=O)O)n2)c(OC)c1 | 5 | -2 | -7 | 8 | 39
Cn1c(=O)c2ncn(CC(=O)Nc3ccc4c5c(cccc35)CC4)c2n(C)c1=O | 55* | -11 | 47* | 7 | 3
O=C1CCN(Cc2ccco2)C(=S)N1 | / | 16 | / | -9 | /
SMILES | PABP FP inh | CRFBP-R2 block | eIF4H FP inh | PABP1 MLLE inh | PHOSPHO1 block
Cc1[nH]n(-c2ccccc2)c(=O)c1/C=N/n1c(C)nc2ccccc2c1=O | 60* | 15 | 1 | 6 | 20
CCOC(=O)c1cccc(NC(=O)c2ccc(-n3cnnn3)cc2)c1 | / | 1 | / | 11 | /
CS(=O)(=O)N1CCN(C(=O)COc2ccccc2)CC1 | 8 | -1 | -8 | 10 | 47
COc1cc(NC(=O)c2ccc(-c3cnn(C)c3)c3ccoc23)cc(OC)c1OC | / | / | / | -12 | /
Cc1ccc(-n2ccnc(SCC(=O)NC3CCCCC3)c2=O)cc1F | / | -11 | / | 41* | /
FC(F)(F)c1cccc(NC(=S)NNC(=S)NCc2ccccc2)c1 | 5 | -24 | 17 | 41* | 104*
CCOC(=O)C1CCCN(C(=O)c2ccc(S(=O)(=O)NCc3ccco3)cc2)C1 (stereo not drawn) | / | 3 | / | 11 | /
CC(C)=C(NC(=O)c1ccccc1Cl)C(=O)NCCc1nc2ccccc2[nH]1 | / | -3 | / | -2 | /
COc1ccc(C(CCN(Cc2ccc(OC)c(OC)c2)C(C)=O)c2ccccc2)cc1 (stereo not drawn) | 14 | 23 | 2 | -4 | -29
CCC(Br)C(=O)Nc1ccc(OC)cc1 (stereo not drawn) | 11 | -5 | -5 | -1 | -1
NS(=O)(=O)c1ccc(N/C=C\C(=O)c2ccc(F)cc2)cc1 | -6 | -1 | -4 | -14 | 28
CN(C)C(=O)c1cn(-c2ccccc2)nc1-c1cccs1 | -11 | -8 | -7 | 6 | 8
Cc1nn(Cc2ccccc2Cl)c(C)c1NC(=O)c1nc2ncccn2n1 | -2 | 58* | -4 | -9 | -1
Cc1cc(NC(=O)CSc2nnc(-c3ccoc3C)n2N)no1 | -1 | 30 | -9 | -28 | 55
Cn1ccc(CC(=O)N2CCC(N3CCC(C(=O)N4CCCC4)CC3)CC2)c1 | 24* | 12 | 52* | -12 | 8
Cn1c(=O)c2c(ncn2CC(=O)Nc2cccc(S(=O)(=O)Nc3ccccc3F)c2)n(C)c1=O | 5 | 8 | -14 | 45* | 0
COc1cccc(NC(=O)CSc2nnc(-c3ccco3)c(-c3ccco3)n2)c1 | 44* | 1 | 83* | 26 | 10
CCc1nc2ccc(C(=O)N3CCN(c4ccccc4F)CC3)cc2nc1CC | -8 | 11 | 2 | -1 | 44
CC(C)c1nnc(NC(=O)C2CCCO2)s1 (stereo not drawn) | 7 | 5 | 11 | 31 | 39
O=C(CCN1CCOCC1)NNC(=S)NC(=O)c1ccccc1 | 24 | 12 | 2 | 38* | 19
COc1ccc(S(=O)(=O)Nc2nc3ccccc3nc2NCc2ccc3c(c2)OCO3)cc1 | 12 | 57* | 2 | -5 | 9
Cc1ccc(NC(=O)C2C(c3ccccc3)C2(Cl)Cl)c(C)c1 (stereo not drawn) | + | -5 | ? | 4 | 3
CCC(C)n1c(-c2ccco2)nc2nc3ccccc3nc21 (stereo not drawn) | 101* | / | ? | / | 24
COc1ccc2c(c1)c(C(=O)CN1CCC3(CC1)OCCO3)c(C)n2C | 16 | 5 | 9 | -14 | 97*
Cn1c(=O)[nH]c(=O)c2c1nc(N1CCCCC1)n2C/C=N/Nc1ccc(C(=O)O)cc1 | 3 | 9 | -14 | 19 | 64*
CC1CN(C(=O)Cn2cc(S(=O)(=O)CC(=O)N3CCOCC3)c3ccccc32)CC(C)O1 (stereo not drawn) | -7 | 2 | -8 | -1 | 66*
Cc1cc(C)cc(C(O)c2ncc(-c3ccccc3C)[nH]2)c1 (stereo not drawn) | / | / | / | -7 | /
COc1ccc(S(=O)(=O)N2CCC3CC2c2cc(-c4ccc5c(c4)OCO5)ccc23)cc1 (stereo not drawn) | / | / | / | -4 | /

Compound activity deposited in PubChem by Sanford-Burnham Center for Chemical Genomics.
